The structures appear in SMILES notation. Active and inactive are the calls of the source. Unless noted, how the calls were made is not given here.

13 molecules from PubChem BioAssay can be followed below.

Test [1] concerns XIP peptide (Xip251-270) binding. Nature of the test: XIP fragment 251-270 binding compounds – biochemical, small-molecule microarray, fluorescence 635/667 nm, 0.1 µg/mL protein, primary screen (AID 1182). Conditions: fluorescent protein binding, 635 nm, higher = more signal, called active from +8 up or from −8 down.
The test system of test [2] is XIP peptide (Xip251-270). Nature of the test: compounds binding XIP fragment 251-270 – biochemical, small-molecule microarray, fluorescence 635/667 nm, 0.5 µg/mL protein, primary screen (AID 1183). To be noted: fluorescence 635 nm, higher = more signal.
Test [3] is described as follows: blood-stage malaria parasite viability loss – strain 3D7, DAPI fluorescence, 100 nL, primary screen (AID 1184).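 Further: parasites grown inside human red blood cells in medium with human serum.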 Conditions: P. falciparum 3D7 growth, 3 d, higher = more signal.
In test [4] the target is Homeobox protein Hox-A13 (Mus musculus) (UniProt Q62424). Nature of the test: disruptors of Hoxa13 oligonucleotide interaction – biochemical, fluorescence polarization, labeled oligonucleotide, primary screen (AID 1185). To be noted: Hoxa13:DNA binding, 15 min, higher = more signal, called active from +8 up or from −8 down.
A short description of test [5]: blockers of DNA damage checkpoint Chk1 activation – imaging, HeLa, hydroxyurea, phospho-Chk1 antibody, percent positive cells, primary screen (AID 1186). To be noted: hydroxyurea-induced phospho-Chk1 immunofluorescence imaging, higher = more signal.
The nature of test [6]: blockers of DNA damage checkpoint Chk1 activation – imaging, HeLa, hydroxyurea, phospho-Chk1 nuclear intensity, primary screen (AID 1187). To be noted: hydroxyurea-induced phospho-Chk1 immunofluorescence imaging, higher = more signal.

Chain of Homeobox protein Hox-A13 (Mus musculus) (Q62424 whole entry, looked up): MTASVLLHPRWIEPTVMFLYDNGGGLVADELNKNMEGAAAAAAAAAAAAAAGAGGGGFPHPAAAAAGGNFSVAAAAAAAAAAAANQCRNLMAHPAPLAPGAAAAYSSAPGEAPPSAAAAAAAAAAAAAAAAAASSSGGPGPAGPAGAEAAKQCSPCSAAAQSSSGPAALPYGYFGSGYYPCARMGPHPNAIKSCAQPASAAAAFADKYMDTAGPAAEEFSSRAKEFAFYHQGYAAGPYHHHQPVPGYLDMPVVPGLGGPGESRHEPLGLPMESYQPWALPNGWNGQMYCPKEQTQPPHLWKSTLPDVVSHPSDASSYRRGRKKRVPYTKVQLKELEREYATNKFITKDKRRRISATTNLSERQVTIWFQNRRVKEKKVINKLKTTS

With `Cc1ccc(S[C@]2(C(=O)NCCN3CCOCC3)CC(=O)N(C3Cc4ccccc4C3)[C@@H]2c2ccc(CO)cc2I)cc1`, the composite z-score is 0.669 (inactive) in test [1] and 0.771 in test [2]. The z-score in test [3] is -0.861; in test [4], -2.43 (inactive); in test [5], 0.18 (inactive); in test [6] it was 0.764 (inactive).

Turning to `O=C1c2ccccc2[C@@]2(Cc3ccccc3N(CC(F)(F)F)C2=O)[C@H](c2ccc(CO)cc2)N1C1CCCCC1`, the results for the composite z-score in test [1] and in test [2] were 0.586 (inactive) and 0.536, respectively. The z-score in test [3] was -0.361; in test [4], 0.601 (inactive); in test [5] it was -0.202 (inactive); in test [6] it was -0.26 (inactive).

In the case of `C=CC[C@]1(C(=O)NCC(O)CO)N=C(c2ccc(OCCCO)cc2)O[C@H]1c1ccccc1` (stereo partly drawn), the composite z-score in test [1] was 0.654 (inactive); in test [2] it was 0.124. The z-score in test [3] is -0.851; in test [4], -5.04 (inactive); in test [5], -0.147 (inactive); in test [6], -0.0911 (inactive).

On to `Cc1ccc(S(=O)(=O)N2[C@@H](c3ccccc3)C(C(=O)O)=CC[C@H]2c2ccccc2)cc1`, for which the results for the composite z-score in test [1] and in test [2] were -0.141 (inactive) and 0.0514, respectively. For the same molecule, the z-score in test [3] is -1.02; in test [4], -3.76 (inactive); in test [5], -0.354 (inactive); in test [6], -0.449 (inactive).

For `NC(=O)NCC#Cc1ccc2c(c1)[C@]1(C(=O)N2)[C@H](c2ccccc2OCCO)N2[C@H](c3ccccc3)[C@H](c3ccccc3)OC(=O)[C@H]2[C@@H]1C(=O)N1CCN(c2ncccn2)CC1`, the results for the composite z-score in test [1] and in test [2] were 0.233 (inactive) and 0.763, respectively. Besides, the z-score in test [3] was -2.34; in test [4], 0.487 (inactive); in test [5], 0.553 (inactive); in test [6], 1.5 (inactive).

`COc1ccc([Si](C)(C)[C@@H]2[C@@H](CCO)O[C@]3(C(=O)N(Cc4ccccc4)c4ccccc43)[C@H]2C)cc1`: the composite z-score is 0.151 (inactive) in test [1] and 0.283 in test [2]. The z-score in test [3] was -1.96; in test [4], 0.563 (inactive); in test [5], -0.0106 (inactive); in test [6] it was 0.402 (inactive).

Take `COCCOC(=O)N1C(=O)[C@@]2(c3cc(C#CCC(C(=O)OC)C(=O)OC)ccc31)[C@H](C(=O)N1CCN(c3ncccn3)CC1)[C@H]1C(=O)O[C@H](c3ccccc3)[C@H](c3ccccc3)N1[C@@H]2c1ccc(O)cc1`: the composite z-score in test [1] is 1.36 (inactive); in test [2], 0.843. The z-score was -2.08 in test [3], -0.323 (inactive) in test [4], -0.447 (inactive) in test [5] and -0.685 (inactive) in test [6].

For `CN1C(=O)C2C=CC(C(O)c3ccc(N(C)C)cc3)N(Nc3ccc([N+](=O)[O-])cc3[N+](=O)[O-])C2C1=O` (stereo not drawn), the composite z-score in test [1] is 0.695 (inactive); in test [2], 0.301. In addition, the z-score was 0.985 in test [3], -3.89 (inactive) in test [4], 0.347 (inactive) in test [5] and -0.169 (inactive) in test [6].

As for `CC(C)CNC(=O)[C@@]1(C)c2ccccc2C(=O)N(Cc2ccc(OC(F)(F)F)cc2)[C@H]1c1ccc(CO)cc1`, the composite z-score in test [1] is -0.332 (inactive); in test [2], -1.4. The z-score is -1.12 in test [3], -2.24 (inactive) in test [4], -0.273 (inactive) in test [5] and -0.177 (inactive) in test [6].

On to `COC(=O)c1c(CC[C@@H](CO)NC(=O)N[C@H](Cn2cc(-c3cncn3C)nn2)C(C)C)oc(C(C)=O)c1C(=O)OC`, for which the composite z-score in test [1] was 1.88 (inactive); in test [2], -0.0139. Besides, the z-score is -2.19 in test [3], 3.03 (inactive) in test [4], -0.139 (inactive) in test [5] and 0.233 (inactive) in test [6].

Turning to `COCCOC(=O)N1C(=O)[C@@]2(c3cc(C#CCNC(N)=O)ccc31)[C@H](c1ccc(OCCO)cc1)N1[C@H](c3ccccc3)[C@H](c3ccccc3)OC(=O)[C@H]1[C@@H]2C(=O)Nc1nc2ccccc2s1`, the composite z-score in test [1] was 0.329 (inactive); in test [2], -0.444. Further, the z-score in test [3] is -1.08; in test [4], 0.967 (inactive); in test [5] it was 0.0818 (inactive); in test [6] it was 0.238 (inactive).

With `O=C(NCC(F)(F)F)[C@@H]1c2ccccc2C(=O)N(Cc2ccccc2Cl)[C@H]1c1ccc(CO)cc1`, the composite z-score in test [1] was 0.0987 (inactive); in test [2], 0.0561. For the same molecule, the z-score was -0.472 in test [3], -2.37 (inactive) in test [4], 0.178 (inactive) in test [5] and 0.449 (inactive) in test [6].

As to `CO[C@H]1O[C@H](CO)[C@@H](OC(=O)Nc2ccc3c(c2)OCO3)[C@H](OC(=O)Nc2ccccc2)[C@@H]1OC(=O)Nc1ccccc1`, the results for the composite z-score in test [1] and in test [2] were 1.06 (inactive) and 0.649, respectively. The z-score in test [3] was -1.76; in test [4] it was -5.39 (inactive); in test [5], 0.171 (inactive); in test [6], 0.889 (inactive).
